SENP7 inh: SENP7 protease inhibitors, primary screen, biochemical, luminescence, uHTS | Sentrin-specific protease 7 (Homo sapiens), Q9BQF6 | recombinant SENP7, Z-RLRGG-aminoluciferin luminescence, 40 min | inhibition, % at 5 µM | 330,000 tested, 1.5% active | AID 434973, 2010;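 active = inhibition above about 50% at the single test dose, limit read from the data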;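 note: plate controls were DMSO with enzyme for no effect and no enzyme buffer wells for full effect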
Target sequence (Q9BQF6 706-1050 limits assumed): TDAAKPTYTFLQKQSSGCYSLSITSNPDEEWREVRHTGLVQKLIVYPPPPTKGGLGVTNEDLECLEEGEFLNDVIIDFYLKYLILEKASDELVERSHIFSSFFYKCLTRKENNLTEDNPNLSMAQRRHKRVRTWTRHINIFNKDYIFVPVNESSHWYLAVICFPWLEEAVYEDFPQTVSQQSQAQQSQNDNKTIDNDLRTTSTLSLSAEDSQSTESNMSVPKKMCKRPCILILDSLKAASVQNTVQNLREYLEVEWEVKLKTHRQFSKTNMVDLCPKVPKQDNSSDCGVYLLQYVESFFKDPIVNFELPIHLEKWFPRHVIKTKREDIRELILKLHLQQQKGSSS
SENP8 block-1: SENP8 protease inhibitors, primary screen, biochemical, luminescence; Sentrin-specific protease 8 (Homo sapiens), Q96LD8; purified SENP8, Z-RLRGG-aminoluciferin cleavage; inhibition, % at 10 µM; 330,000 tested, 1.2% active; AID 2540, 2010; in the data active = inhibition above about 50%
Target sequence (Q96LD8 whole entry, looked up): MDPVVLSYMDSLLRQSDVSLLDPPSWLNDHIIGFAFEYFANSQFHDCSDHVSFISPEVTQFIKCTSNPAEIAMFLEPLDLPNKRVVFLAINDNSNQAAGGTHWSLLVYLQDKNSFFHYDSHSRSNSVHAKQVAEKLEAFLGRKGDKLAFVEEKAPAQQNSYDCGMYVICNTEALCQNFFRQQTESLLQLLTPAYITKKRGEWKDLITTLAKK
SENP8 block-2: human SENP8 protease inhibitors, primary screen, biochemical, fluorescence, Nedd8 protein substrate, uHTS; recombinant SENP8; 360,000 tested, 0.64% active; Sentrin-specific protease 8 (Homo sapiens), Q96LD8; inhibition, % at 20 µM; in the data active = inhibition mostly above about 40%, no sharp cut-off; inactive = mostly below about 27%
HSP90 refold inh: HSP90 inhibitors, primary screen, cell lysate, luminescence. Heat shock protein HSP 90 (rabbit reticulocyte lysate; luciferase refolding). Rabbit reticulocyte lysate, luciferase refolding luminescence, 3 h. inhibition, % at 5.6 µM. 290,000 tested, 0.91% active. AID 1789, 2009;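 active = inhibition above the screen-wide mean plus 3 SD, computed separately per campaign, cut at about 16% in these data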;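 note: 0% = DMSO wells and 100% = 60 µM geldanamycin wells; inhibitors lower the luminescence because luciferase stays unfolded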
SENP6 inh: SENP6 protease inhibitors, primary screen, biochemical, luminescence, uHTS; Sentrin-specific protease 6 (Homo sapiens), Q9GZR1; Recombinant SENP6 catalytic domain, aminoluciferin luminescence; inhibition, % at 10 µM; 330,000 tested, 1.8% active;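 active = inhibition above about 50% at the single tested dose, limit read from the data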;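 note: plate controls were DMSO wells with enzyme for no effect and DMSO wells lacking enzyme for full effect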
LGR2 antag: inhibitors of bursicon-induced LGR2 CRE-luciferase signal, primary screen, cell-based, HEK293, CRE-luciferase reporter, bursicon stimulation | AID 720647, 2013 | inhibition, % at 9.99 µM | Drosophila bursicon receptor LGR2 (rickets) | 380,000 tested, 0.35% active | bursicon-stimulated, 4 h;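 active = drop in luminescence signal, shown as inhibition above about 50% in the replicate tests, limit read from the data, passing the limit was not always enough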;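 note: agonist challenge used bursicon conditioned medium at about half maximal strength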
* marks the source's active call; other numbers are inactive results; i = inactive; / = no result shown. The list is not random: actives were taken first. Their share in the collection is about 2.3%.

SMILES | SENP7 inh | SENP8 block-1 | SENP8 block-2 | HSP90 refold inh | SENP6 inh | LGR2 antag
COc1ccc(CCNC(=O)CCN2C(=O)c3cccc4cccc(c34)C2=O)cc1OC | 1 | 3 | -53 | 3 | -2 | 5
CN1CCN(c2ccc(-c3ccc4ccccc4n3)cc2)CC1 | / | / | -420 | 89* | / | 102*
O=C1C(Cl)=C(N2CCCCC2)C(=O)N1c1ccccc1Cl | -1 | 0 | 10 | 1 | -4 | 36
CCOC(=O)C1CCN(C(=O)c2sc3nc(-c4ccccc4)cn3c2C)CC1 | -1 | 0 | 5 | 0 | 8 | /
O=S(=O)(N[C@H]1CC[C@H](CCn2cc(-c3cccnc3)nn2)O[C@H]1CO)c1ccc(Cl)cc1 | / | / | / | / | / | -6
C/C(=N\Nc1cccc2cccnc12)c1ccccn1 | 92* | 89* | -25 | 7 | 72* | 56*
C=C(Cl)COc1ccc2c(CCC)cc(=O)oc2c1 | 6 | -9 | -130 | 7 | -22 | /
CC(=O)Nc1ccc(C(=O)Nc2ccc3c(c2)OCO3)cc1 | 7 | -6 | 1 | -4 | -7 | 0
Cc1ccc(OCCCCN2CCCCC2)cc1 | -17 | -5 | 2 | 3 | -19 | 6
Cc1cc(=O)n2c3c(c4c(cc13)c(CN(C)C)cc(=O)n4C)OC2 | / | / | -498 | / | / | 105*
CN1CCN(c2ncnc3c2cnn3-c2ccc(Cl)cc2)CC1 | 35 | 38 | 8 | 42* | 46 | 6
CN1C(=O)/C(=C\c2cc(N=Nc3ccccc3)ccc2O)SC1=S | 11 | 31 | 49* | 1 | 32 | /
O=C1N/C(=N/O)S/C1=C/c1cccc([N+](=O)[O-])c1 | 13 | 19 | 30 | 1 | 57* | /
O=C(Nc1cccc(NC(=O)c2ccco2)c1)c1ccc2c(c1)OCCO2 | 14 | -6 | 2 | 0 | -11 | -18
O=C(CSc1nnc(-c2cccnc2)o1)c1cc2ccccc2oc1=O | -5 | -9 | -110 | 0 | -4 | /
COc1cccc2c1C(=O)c1c(O)c3c(c(O)c1C2=O)CC(O)(C(C)=O)CC3OC1CC(N(C)C)C(O)C(C)O1 (stereo not drawn) | / | / | 49* | / | / | 101*
Cc1cc(-c2ccc(N3CCOCC3)cc2)nc2ccccc12 | 8 | -6 | -413 | 0 | 8 | -59
C[C@@H]1CN([C@H](C)CO)C(=O)c2cc(NC(=O)CCC(F)(F)F)ccc2O[C@@H](C)CCCCO[C@H]1CN(C)S(=O)(=O)c1cn(C)cn1 | / | / | / | / | / | -10
C[C@]12CCC[C@H](O1)c1c(cc3c(c1O)C(=O)c1c(O)cc(O)cc1C3=O)O2 | -7 | -10 | 58* | / | -10 | /
O=C(Nc1sc2c(c1C(=O)O)CCCC2)c1ccc(Cl)cc1 | 37 | 78* | -120 | 4 | 89* | -23
Cc1ccc(/C(O)=C2/C(=O)C(=O)N(Cc3cccnc3)C2c2ccccn2)cc1 (stereo not drawn) | -5 | -11 | 18 | 1 | -6 | /
N#C/C(=N\Nc1cccc(C(F)(F)F)c1)C(=O)c1ccsc1 | -1 | 64* | 36 | 2 | 88* | /
CCC(C)Oc1cc(-c2ccnc(Nc3cccc(Cl)c3)n2)ccn1 (stereo not drawn) | -7 | -2 | -10 | / | -2 | 84*
Cc1nn(-c2ccccc2)c(C)c1/C=N/NC(=O)CSc1nnc(SCc2ccccc2Cl)s1 | 27 | 61* | 5 | -1 | 71* | -45
COC(=O)/C=C1\S/C(=N/N=C/c2ccc(Cl)cc2)NC1=O | 19 | 0 | 43* | -6 | -1 | 0
SMILES | SENP7 inh | SENP8 block-1 | SENP8 block-2 | HSP90 refold inh | SENP6 inh | LGR2 antag
Cc1ccc2cccc(NC3OC(=O)c4ccccc43)c2n1 (stereo not drawn) | 36 | 22 | 10 | 6 | 51* | 16
Cn1nnnc1Sc1ncnc2scc(-c3ccc(C#N)cc3)c12 | -5 | 16 | -1 | / | 11 | 88*
O=C(Nc1nc2c(s1)CCCC2)Oc1ccccc1 | 5 | -8 | 22 | 0 | -12 | /
COC(=O)c1cccc(NS(=O)(=O)c2cccs2)c1C | / | / | 24 | -3 | / | -6
COc1ccc(-c2ccc3n(c2=O)C[C@@H]2N[C@H]3[C@H](C(=O)N3CCCCC3)[C@H]2CO)cc1 | / | / | / | / | / | -3
Cc1ccc(N/C(N)=N/c2nc(C)cc(N3CCCCC3)n2)c(C)c1 | -8 | -5 | 11 | -1 | -6 | 67*
CC(=O)Nc1cccc(NC(=O)c2oc3ccccc3c2C)c1 | 54* | 23 | / | -4 | 39 | -27
COc1cc(C=c2c3ccccc3n3c2cc(-c2ccccc2)[n+]3C)cc(OC)c1OC | / | / | -304 | / | / | 7
C[C@H](CO)N1C[C@H](C)[C@@H](CN(C)C(=O)Nc2ccc(F)cc2)Oc2c(NC(=O)C3CCOCC3)cccc2C1=O | / | / | / | / | / | -15
CC(C)C(=O)Nc1ccc2c(c1)C(=O)N(C)[C@H]1CC[C@H](CC(=O)NCc3ccccc3F)O[C@@H]1CO2 | / | / | / | / | / | 10
O=C(COc1cc(Cl)c(Cl)cc1Cl)Nc1cccc(O)c1 | 63* | 21 | 22 | 2 | 48 | -28
NS(=O)(=O)c1ccc(N=Nc2ccc(=O)[nH]c2O)cc1 | / | / | 64* | 6 | / | 1
Cc1cccc(NC(=S)NNC(=O)c2ccccc2Br)c1 | 16 | 11 | 7 | 3 | 68* | -62
COCC(=O)Nc1ccc2c(c1)C(=O)N(C)[C@H]1CC[C@@H](CC(=O)NCC(F)(F)F)O[C@H]1CO2 | / | / | / | / | / | 13
CC(CCC(C)C(C)(C)C)[C@@H]1CC[C@H]2C3C[C@H](OS(O)(=S)=S)[C@H]4C[C@H](OS(O)(=S)=S)[C@@H](OS(O)(=S)=S)C[C@]4(C)[C@H]3CC[C@]12C (stereo partly drawn) (tested in a mixture with another compound) | 8 | 54* | 1 | / | -2 | /
Cc1ccc(-c2nc(-c3cccnc3)no2)c(C)c1 | 46 | 24 | 30 | -3 | -10 | /
Cn1nnnc1Sc1ncnc2scc(-c3cc4ccccc4o3)c12 | -1 | 6 | -51 | / | 1 | 106*
COc1ccc(NC(=O)c2ccc3c(=O)n(-c4ccc(OC)cc4OC)c(=S)[nH]c3c2)c(OC)c1 | 7 | 9 | 20 | -4 | -17 | 16
CCS(=O)(=O)N1CCC2(CC1)CN(Cc1ccc3c(c1)OCO3)[C@@H](CO)c1c2c2ccc(OC)cc2n1C | / | / | / | / | / | -14
CCCCNc1ccc2nsnc2c1[N+](=O)[O-] | 20 | -4 | 11 | 0 | 67* | -5
COc1cccc(-c2ccc3n(c2=O)C[C@H]2[C@H](CO)[C@@H](C(=O)NC4CCCC4)N[C@@H]32)c1 | / | / | / | / | / | -10

Screening results (PubChem BioAssay)
